Results filed as inconclusive are left out. Calls of active or inactive are those of the source. Rule for the calls, unless noted: active = hit-call score of the fitted dose curve at least 0.9, where 1 is the maximum; inactive = score below 0.9.
Assays:
[1] = CEETOX_H295R_CORTISOL_noMTC: CeeTox H295R High-throughput Steroidogenesis Assay for Cortisol, maximum tolerated concentration (MTC) filtered results only (AID 2283916); settings: actives raise or lower the signal
Outline: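 H295R human adrenal cells prestimulated 48 h with 10 uM forskolin, then exposed 48 h to chemical in 0.1% DMSO; cortisol in medium quantified by HPLC-MS/MS; bidirectional fit vs DMSO baseline, concentrations not MTT-filtered for MTC.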

[2] = CEETOX_H295R_CORTIC_noMTC: CeeTox H295R High-throughput Steroidogenesis Assay for Corticosterone (CORTIC), maximum tolerated concentration (MTC) filtered results only (AID 2283917); settings: actives raise or lower the signal
Outline: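 Corticosterone secreted into the medium was measured by reverse-phase C18 HPLC with tandem MS after MTBE extraction. Cells (H295R) had 48 h forskolin (10 uM) stimulation before 48 h chemical exposure; gain or loss of signal was fitted relative to DMSO.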

[3] = CEETOX_H295R_DOC_noMTC: CeeTox H295R High-throughput Steroidogenesis Assay for DOC, maximum tolerated concentration (MTC) filtered results only (AID 2283918); settings: actives raise or lower the signal
Outline: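 H295R cells prestimulated 48 h with 10 uM forskolin, then exposed 48 h to chemical in 0.1% DMSO. 11-Deoxycorticosterone in medium measured by MTBE extraction and HPLC-MS/MS; bidirectional fit vs DMSO, no MTC filter.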

[4] = CEETOX_H295R_ESTRADIOL_noMTC: CeeTox H295R High-throughput Steroidogenesis Assay for Estradiol, maximum tolerated concentration (MTC) filtered results only (AID 2283919); settings: actives raise or lower the signal
Outline: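 Readout: dansyl-derivatized estradiol quantified by LC-MS/MS in medium from H295R cells dosed 48 h (0.1% DMSO) following 48 h forskolin (10 uM) prestimulation. Gain or loss of signal fitted against DMSO; no MTC filtering applied.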

[5] = CEETOX_H295R_PROG_noMTC: CeeTox H295R High-throughput Steroidogenesis Assay for Progesterone (PROG), maximum tolerated concentration (MTC) filtered results only (AID 2283920); settings: actives raise or lower the signal
Outline: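 Readout: medium progesterone by MTBE extraction, reverse-phase C18 HPLC, ESI-positive MS/MS. Human H295R cells, 10 uM forskolin pretreatment 48 h, chemical 48 h in 0.1% DMSO. Gain or loss fitted against DMSO baseline.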

[6] = CEETOX_H295R_ESTRONE_noMTC: CeeTox H295R High-throughput Steroidogenesis Assay for Estrone, maximum tolerated concentration (MTC) filtered results only (AID 2283921); settings: actives raise or lower the signal
Outline: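 Estrone in spent medium, quantified by tandem MS following dansyl chloride derivatization, after 48 h chemical exposure (0.1% DMSO) of forskolin-prestimulated (10 uM, 48 h) H295R cells; concentrations not MTC-filtered, bidirectional fit against DMSO.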

PGR (gene 5241) = PGR (gene 5241) (UniProt P06401); assay: TOX21_PR_BLA_Followup_Antagonist_ratio: Tox21 HEK293 Progesterone Receptor (PR) Antagonism Beta-lactamase Follow-Up Assay, Ratio (AID 2283934; active = hit-call score of the fitted dose curve at least 0.9, where 1 is the maximum)
Chain of PGR (gene 5241) (P06401 whole entry, looked up, the tested form may be a part): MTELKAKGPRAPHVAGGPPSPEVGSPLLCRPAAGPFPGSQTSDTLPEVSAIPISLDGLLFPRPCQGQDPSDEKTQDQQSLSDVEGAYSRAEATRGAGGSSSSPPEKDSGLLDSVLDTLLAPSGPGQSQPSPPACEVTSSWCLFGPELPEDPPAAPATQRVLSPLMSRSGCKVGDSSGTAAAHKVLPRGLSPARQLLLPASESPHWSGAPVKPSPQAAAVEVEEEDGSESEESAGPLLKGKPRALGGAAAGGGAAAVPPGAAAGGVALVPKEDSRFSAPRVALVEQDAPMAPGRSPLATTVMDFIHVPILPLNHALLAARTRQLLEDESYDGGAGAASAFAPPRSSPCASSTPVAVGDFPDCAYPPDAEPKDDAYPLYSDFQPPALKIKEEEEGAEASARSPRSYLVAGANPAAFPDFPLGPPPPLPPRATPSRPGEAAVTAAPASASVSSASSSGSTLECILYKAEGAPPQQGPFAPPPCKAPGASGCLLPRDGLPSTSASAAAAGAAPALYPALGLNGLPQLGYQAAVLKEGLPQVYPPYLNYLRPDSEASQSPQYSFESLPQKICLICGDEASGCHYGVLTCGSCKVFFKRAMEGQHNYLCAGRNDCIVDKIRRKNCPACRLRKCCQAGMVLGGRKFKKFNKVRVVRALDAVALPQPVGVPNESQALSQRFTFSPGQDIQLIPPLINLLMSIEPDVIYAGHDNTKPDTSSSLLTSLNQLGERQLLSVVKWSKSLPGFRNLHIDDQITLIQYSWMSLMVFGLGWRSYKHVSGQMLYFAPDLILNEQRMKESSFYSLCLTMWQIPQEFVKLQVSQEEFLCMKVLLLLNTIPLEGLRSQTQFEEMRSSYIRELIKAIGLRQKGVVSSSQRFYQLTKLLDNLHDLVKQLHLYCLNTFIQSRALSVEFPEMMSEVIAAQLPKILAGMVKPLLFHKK
Outline: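 Read-out: blue/green beta-lactamase FRET ratio (cleaved ch2 over uncleaved ch1), fitted relative to DMSO baseline. Cells: PR-UAS-bla HEK293T, GAL4-UAS reporter, stimulated with 1 nM R5020 final; 16 hr compound exposure, 37C.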

[7] = TOX21_PR_BLA_Followup_Antagonist_viability: Viability Assessment in the Tox21 HEK293 Progesterone Receptor (PR) Antagonism Beta-lactamase Follow-Up Assay (AID 2283936; active = hit-call score of the fitted dose curve at least 0.9, where 1 is the maximum;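 note: cells exposed to compound with R5020 agonist for 16 h; hits lower the luminescence signal meaning cytotoxicity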)
Outline: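 PR-UAS-bla HEK293T cells in medium with 2% charcoal-stripped FBS were treated with compounds plus R5020 for 16 hr at 37C. After the beta-lactamase read, CellTiter-Glo was added to the same wells and luminescence read after 30 min at room temperature.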

[8] = TOX21_PR_BLA_Followup_Agonist_viability: Viability Assessment in the Tox21 HEK293 Progesterone Receptor (PR) Agonism Beta-lactamase Follow-Up Assay (AID 2283935; active = hit-call score of the fitted dose curve at least 0.9, where 1 is the maximum;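 note: signal loss means lower viability so actives are cytotoxic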)
Outline: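 Luminescent ATP quantitation (CellTiter-Glo, 30 min, room temperature) in the same wells as the beta-lactamase read, on PR-UAS-bla HEK293T cells exposed to compound for 16 hr at 37C in 2% charcoal-stripped serum.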

[9] = CEETOX_H295R_TESTO_noMTC: CeeTox H295R High-throughput Steroidogenesis Assay for Testosterone (TESTO), maximum tolerated concentration (MTC) filtered results only (AID 2283924); settings: actives raise or lower the signal
Outline: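 Medium testosterone, measured by HPLC-MS/MS after liquid-liquid extraction, was fitted in both directions relative to DMSO without MTC filtering. Adrenal H295R cells received 48 h chemical exposure (0.1% DMSO final) after 48 h forskolin (10 uM) prestimulation; viability by MTT.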

Measured: AC50

c1ccc2cc3ccccc3cc2c1
inactive: [1] | [2] | [3] | [4] | [5] | [6]

NC(=O)N(O)[C@@H]1COc2cc(OCc3ccccc3)ccc21
inactive: PGR (gene 5241) | [7]

CC(C)C(=O)Nc1ccc([N+](=O)[O-])c(C(F)(F)F)c1
inactive: [8] | [7]
active: PGR (gene 5241) 46.1 µM

Cc1nc(-c2ccccn2)ncc1C(=O)Nn1cc(C)c2cc(F)ccc21
active: [1] 12.7 µM | [2] 9.57 µM | [3] 5.19 µM | [5] 3.34 µM | [9] 11.5 µM
inactive: [4] | [6]

O=S(=O)(O)c1ccc(N=Nc2c(O)ccc3cc(S(=O)(=O)O)ccc23)cc1
inactive: [1] | [2] | [3] | [5]

Source: PubChem BioAssay (EPA / NIEHS)
